Assay outcomes: PubChem BioAssay, SRMLSC
The list is not random: actives were taken first. Their share in the collection is about 6.5%.
Spn MK inh = S. pneumoniae MK inhibitors, primary screen, biochemical, PK/LDH-coupled NADH absorbance; mevalonate kinase [Streptococcus pneumoniae D39]; purified MK, PK/LDH-coupled NADH absorbance 340 nm; inhibition, % at 10 µM; actives 0.48% (n = 65,000);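 active means ranked among the strongest by inhibition in the single 10 µM screen, a fixed top-ranked set picked for dose follow-up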
PMK inhibit = S. pneumoniae PMK inhibitors, primary screen, biochemical, mevalonate pathway, pilot trial included; phosphomevalonate kinase (Streptococcus pneumoniae D39); purified PMK, PK/LDH-coupled NADH absorbance 340 nm; inhibition, % at 10 µM; actives 0.49% (n = 65,000);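 active means top-ranked compounds by inhibition in the single 10 µM screen, taking a fixed number of the strongest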;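 further: 0% = full reaction with DMSO carrier and 100% = background rate without enzyme reaction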
Spn DPM-DC inh = S. pneumoniae DPM-DC inhibitors, primary screen, biochemical, PK/LDH-coupled NADH fluorescence | actives 0.49% (n = 65,000) | calls only at 10 µM | diphosphomevalonate decarboxylase (Streptococcus pneumoniae D39) | purified DPM-DC;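 active means the 320 compounds with the highest percent inhibition in the single-dose primary screen, excluding strongly autofluorescent ones, cut at about 32% in these data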;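 further: kinetic rate of NADH fluorescence loss reporting ADP formed by the decarboxylase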
Autofluor 339 = intrinsic fluorescence of library compounds, ex339/em460 – biochemical, MLSMR library, data from DPM-DC assay, artefact control, profiling panel; compound autofluorescence, ex339/em460 nm, NADH buffer; stronger effect = higher value; 1 = no-compound wells, NADH background; fluorescence fold increase at 10 µM; actives 5.5% (n = 65,000); AID 709, 2007;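 active means at 10 µM, mean starting fluorescence two-fold or more over control wells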;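 further: signal is the first read of a kinetic run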
NADH enzymes = inhibitors of PK/LDH coupling enzymes, profiling panel, artefact control, biochemical, MLSMR library; coupled PK/LDH NADH assays, four targets; IC50, µM (doses to about 10 µM), for the others: top-dose inhibition; actives 0.02% (n = 65,000);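 active means single-dose screening hits from any of four coupled enzyme assays that gave an IC50 when retested across doses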;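 further: the DPM-DC format reads NADH fluorescence rather than 340 nm absorbance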
A340 absorber = compound light absorbance at 340 nm, profiling panel, artefact control, biochemical, MLSMR library, data from PS, PMK, MK assays; fold change at 10 µM; AID 708, 2007; 65,000 tested, under 10 active; compound absorbance at 340 nm, fold over control;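 active means at 10 µM dose, initial 340 nm absorbance at least 2 fold that of control wells; inactive means change under 2 fold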;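 further: initial absorbance extrapolated from kinetic A340 decline of NADH oxidation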
An asterisk follows results filed as active; i = inactive; x = no result shown; + = active, no number.

SMILES | Spn MK inh | PMK inhibit | Spn DPM-DC inh | Autofluor 339 | NADH enzymes | A340 absorber
O=C1CSC(c2cn(-c3ccccc3)nc2-c2cc3ccccc3oc2=O)N1Cc1ccco1 (stereo not given) | 7 | 14 | x | 5* | 11% | 1
CC1(C)CC(=O)c2c(nc3ccccc3c2N)C1 | 0 | 0 | i | 2.8* | 4% | 1.1
CCc1nc2ccccc2n1Cc1ccc(OC)c(OC)c1 | 2 | 2 | i | 1.1 | 1% | 1
O=c1c2cccc3c2c(nn1CN1CCOCC1)-c1ccccc1-3 | 14 | 7 | i | 2.4* | 12% | 1.1
COC(=O)c1cc(OC)c(OC)cc1NC(=O)c1cccnc1 | 3 | 11 | i | 1.1 | 5% | 1.1
CCc1nc(SCc2cccnc2)[nH]c(=O)c1C | 7 | 0 | i | 1.1 | 2% | 1
CCCC(=O)Nc1cc(-c2cn3cccnc3n2)ccc1OC | 0 | 13 | x | 4.5* | 7% | 1.1
CCOC(=O)c1[nH]c(C(=O)O)c(CCN(CC)CC)c1C | 1 | 19 | i | 1 | 10% | 1
N#Cc1nc(Cc2ccccc2)oc1N1CCC(Cc2ccccc2)CC1 | 1 | 0 | i | 1.1 | 0% | 1
Cc1cc(=O)oc2cc(OCC(O)CN3CCc4ccccc4C3)ccc12 (stereo not given) | 0 | 17 | x | 4.2* | 9% | 1.1
Cc1c(C(=O)NCc2ccc3c(c2)OCO3)sc2nc(-c3ccccc3)cn12 | 12 | 9 | + | 1 | 18% | 1.1
CCOC(=O)c1oc2cccc(OCC(O)CNC(C)C)c2c1C (stereo not given) | 13 | 10 | x | 3.6* | 12% | 1
Cc1ccc(CN(c2ccc(C(=O)N3CCCC3)cc2)S(C)(=O)=O)cc1 | 10 | 0 | i | 1.1 | 3% | 1
COc1ccc(-c2cc(-c3ccccc3)nc(N3CCCC3)n2)cc1OC | 0 | 0 | x | 2.2* | 0% | 1.1
CCCCCN=Cc1c(C)[nH]n(-c2nc3ccccc3s2)c1=O | 7 | 6 | i | 1.1 | 4% | 1
Cc1cc(-n2c(=O)c(C#N)cc3c(=O)n4ccccc4nc32)no1 | 9 | 16 | x | 3.8* | 13% | 1.1
COc1ccc(Cl)c(N2CCN(CCCNC(=O)Nc3ccc(C)cc3)CC2)c1 | 0 | 0 | i | 1 | 0% | 1
COc1ccc(N=c2oc3cc(O)ccc3cc2C(=O)NCC2CCCO2)cc1 (stereo not given) | 14 | 14 | i | 2.9* | 18% | 1
COC(=O)c1ccccc1S(=O)(=O)N(Cc1ccco1)Cc1cc2cc(OC)ccc2[nH]c1=O | 10 | 15 | i | 2.1* | 15% | 1
O=C(NCc1ccco1)c1cc2ccc(O)cc2oc1=O | 9 | 8 | x | 3.8* | 9% | 1.1
O=c1c2cnn(-c3ccc(F)cc3)c2ncn1Cc1ccccn1 | 2 | 2 | i | 1.1 | 1% | 1
CCCn1c(CCC(=O)O)ccc1-c1cccs1 | 9 | 3 | x | 0.33 | 6% | 1
CCN(CCCNC(=O)c1ccc(N2CCCC2=O)cc1)c1cccc(C)c1 | 0 | 11 | i | 1 | 4% | 1
CCN(CC)C(=O)C1CCCN(Cc2ccc(N(C)C)cc2)C1 (stereo not given) | 50* | 0 | i | 1 | 6% | 1
Cc1cccc(Nc2n[nH]c(=S)s2)c1C | 54* | 0 | + | 1.1 | 29% | 1.1
COC(=O)N1CC(=O)N(OC)C1c1ccc(Cl)cc1Cl (stereo not given) | 10 | 0 | i | 1.1 | 3% | 1
CCN(c1c(C)n(C)n(-c2ccccc2)c1=O)S(C)(=O)=O | 8 | 9 | i | 1 | 3% | 1
COc1ccc2[nH]c(C)c(CN3CCCCC3)c(=O)c2c1 | 8 | 14 | i | 2.8* | 8% | 1
